This is an account of results in PubChem BioAssay (NCI).

The panel holds about 83,000 compounds, 20% with a hit somewhere; the sample as a whole holds those more often.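 Results are percent growth after 48 hours of single-concentration exposure. 100 means growth as in untreated cells, lower positive values show inhibition; negative values down to -100 show cell death.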 Unmarked numbers belong to inactive results. The source made the active and inactive calls. Rule for the calls: active = growth percent below 10; inactive = the rest.

Among the test systems are HT29 colon; SNB-75 CNS; SNB-19 CNS; U251 CNS; PC-3 prostate; SK-MEL-5 melanoma; UACC-62 melanoma; LOX IMVI melanoma; SK-MEL-28 melanoma; SK-MEL-2 melanoma; EKVX NSCLC; SN12C renal; UO-31 renal; TK-10 renal; ACHN renal; CAKI-1 renal; A498 renal; CCRF-CEM leukemia; MOLT-4 leukemia; SR leukemia.
What all share (test): NCI-60 one-dose screen, 48 h (100 = growth as untreated, 0 = no growth, -100 = all killed)
What all share (settings): 10 µM unless noted

As to `Cc1ccc(NC(=O)COC(=O)c2ccc(S(=O)(=O)N3CCCCCC3)cc2)cc1`, the growth in the experiment with HT29 colon was 106%; with SNB-75 CNS, 94.7%; with SNB-19 CNS, 33.4%; in the experiment with U251 CNS, 104%; in the experiment on PC-3 prostate, 93.6%; with SK-MEL-5 melanoma it was 104%. Also, the growth was 95% in the experiment on UACC-62 melanoma; 97.1% in the experiment with LOX IMVI melanoma; 119% with SK-MEL-28 melanoma; 144% with SK-MEL-2 melanoma; 111% in the experiment with EKVX NSCLC; 98.7% with SN12C renal. Also, the growth in the experiment on UO-31 renal was 85.8%; in the experiment on TK-10 renal, 178%; in the experiment with ACHN renal, 107%; in the experiment on CAKI-1 renal, 108%; in the experiment on A498 renal, 128%; with CCRF-CEM leukemia it was 135%. Besides, the figures for the growth in the experiment with MOLT-4 leukemia and in the experiment with SR leukemia were 127% and 131%, respectively.
For `c1ccc(Nc2nnc(-c3cc(-c4cccnc4)n(-c4ccccc4)n3)s2)cc1`, the growth in the experiment with HT29 colon was 3.7% (active); in the experiment on SNB-75 CNS, 102%; with SNB-19 CNS, 102%; in the experiment on U251 CNS, 69.5%; in the experiment with PC-3 prostate it was 82.4%; with SK-MEL-5 melanoma, 69.9%. Further, the growth in the experiment on UACC-62 melanoma was 84.1%; in the experiment with LOX IMVI melanoma, 69.8%; with SK-MEL-28 melanoma, 106%; with SK-MEL-2 melanoma it was 96.5%; with EKVX NSCLC it was 83%; with SN12C renal it was 87.7%. The growth in the experiment on UO-31 renal was 56.9%; with TK-10 renal, 88.6%; in the experiment with ACHN renal it was 81.7%; in the experiment on CAKI-1 renal it was 46.4%; with A498 renal it was 74.4%; in the experiment with CCRF-CEM leukemia it was 72.6%. The growth was 56.5% with MOLT-4 leukemia and 67.1% in the experiment on SR leukemia.
Take `COc1cccc2c1C(=O)c1c(O)c3c(c(O)c1C2=O)C[C@@](O)(/C(C)=N/NC(=O)c1cccc([N+](=O)[O-])c1)C[C@@H]3OC1CC(N)C(O)C(C)O1` (some centres undefined): the growth is -53.7% (active) in the experiment on HT29 colon; -34.2% (active) in the experiment on SNB-75 CNS; -20.8% (active) in the experiment on SNB-19 CNS; -29% (active) with U251 CNS; -35% (active) in the experiment with PC-3 prostate; -100% (active) with SK-MEL-5 melanoma. Besides, the growth was -93.9% (active) in the experiment on UACC-62 melanoma; -33.3% (active) in the experiment with LOX IMVI melanoma; -66.7% (active) with SK-MEL-28 melanoma; -73.6% (active) in the experiment on SK-MEL-2 melanoma; -6.35% (active) in the experiment with EKVX NSCLC; -9.27% (active) with SN12C renal. Further, the growth in the experiment on UO-31 renal was -17% (active); in the experiment with TK-10 renal, -33.8% (active); in the experiment on ACHN renal, -62.6% (active); with CAKI-1 renal, -47.4% (active); in the experiment on A498 renal, -58.6% (active); with MOLT-4 leukemia it was -39% (active).
Consider `Cn1cc(-c2csc(-c3cn(C)c4ncccc34)n2)c2cccnc21`, for which the growth in the experiment on HT29 colon is 98.7%; in the experiment with SNB-75 CNS, 75.7%; with SNB-19 CNS, 94%; with U251 CNS, 96%; in the experiment on PC-3 prostate, 86.9%; with SK-MEL-5 melanoma, 84.9%. Moreover, the growth in the experiment with UACC-62 melanoma was 79.4%; in the experiment on LOX IMVI melanoma, 95%; in the experiment with SK-MEL-28 melanoma it was 101%; in the experiment with SK-MEL-2 melanoma, 107%; in the experiment with EKVX NSCLC, 86.6%; in the experiment on SN12C renal, 93.1%. The growth in the experiment on UO-31 renal is 91.9%; in the experiment with TK-10 renal it was 92.2%; with ACHN renal, 99.7%; in the experiment with CAKI-1 renal, 83.3%; in the experiment with A498 renal, 76.1%; in the experiment with MOLT-4 leukemia it was 95.7%.
In the case of `Nc1ccc2c(c1)/C(=N/O)c1cc([N+](=O)[O-])ccc1-2`, the growth was 88.7% with HT29 colon; 64.1% with SNB-75 CNS; 81.4% in the experiment with SNB-19 CNS; 66.7% in the experiment with U251 CNS; 45.3% in the experiment with PC-3 prostate; 80.9% in the experiment on SK-MEL-5 melanoma. For the same compound, the growth with UACC-62 melanoma was 73.1%; in the experiment with LOX IMVI melanoma, 64.6%; in the experiment with SK-MEL-28 melanoma, 102%; in the experiment on SK-MEL-2 melanoma it was 96.9%; with EKVX NSCLC it was 85.9%; in the experiment on SN12C renal it was 86.2%. Besides, the growth in the experiment on UO-31 renal is 21.7%; in the experiment on TK-10 renal it was 57.6%; with ACHN renal, 58.7%; in the experiment on CAKI-1 renal, 46.6%; in the experiment on CCRF-CEM leukemia it was 25%; with MOLT-4 leukemia, 25.6%. In the experiment with SR leukemia, the growth is 9.6% (active).
Take `S=C(c1ccccc1)N1CCN(c2cccc(Cl)c2)CC1`: the growth with HT29 colon was 94.8%; in the experiment on SNB-75 CNS it was 110%; in the experiment on SNB-19 CNS it was 107%; with U251 CNS, 99.6%; with PC-3 prostate, 75.3%; in the experiment with SK-MEL-5 melanoma, 95.6%. For the same compound, the growth was 91.1% in the experiment on UACC-62 melanoma; 105% with LOX IMVI melanoma; 121% in the experiment with SK-MEL-28 melanoma; 100% with SK-MEL-2 melanoma; 99.5% in the experiment with EKVX NSCLC; 100% in the experiment with SN12C renal. In addition, the growth in the experiment with UO-31 renal was 93.2%; with TK-10 renal, 110%; in the experiment on ACHN renal it was 104%; in the experiment on CAKI-1 renal it was 88.7%; with A498 renal, 64.6%; in the experiment on CCRF-CEM leukemia, 84.1%. Besides, the growth in the experiment on MOLT-4 leukemia was 85.2%; in the experiment with SR leukemia, 82.4%.
For the compound `CC(=O)Nc1ccc2c(c1)Cc1c(F)c(F)c(F)c(F)c1-2`, the growth was 97.1% in the experiment on HT29 colon; 44% in the experiment with SNB-75 CNS; 90.3% in the experiment on SNB-19 CNS; 78.8% with U251 CNS; 81.9% in the experiment on PC-3 prostate; 84.7% with SK-MEL-5 melanoma. Besides, the growth in the experiment with UACC-62 melanoma is 77.4%; with LOX IMVI melanoma, 80.3%; in the experiment with SK-MEL-28 melanoma, 102%; with SK-MEL-2 melanoma, -27.7% (active); in the experiment on EKVX NSCLC, 70.3%; with SN12C renal, 90.2%. Moreover, the growth in the experiment with UO-31 renal is 58.1%; with TK-10 renal, 84.7%; in the experiment on ACHN renal, 87.5%; in the experiment with CAKI-1 renal, 86.6%; with A498 renal, 69.1%; with CCRF-CEM leukemia, 58.9%. In addition, the values for the growth with MOLT-4 leukemia and in the experiment with SR leukemia were 99.4% and 52%, respectively.
Turning to `COc1c(O)cc2oc3cc(O)c(CC=C(C)C)c(O)c3c(=O)c2c1C/C=C(\C)CCC=C(C)C`, the growth with HT29 colon was 26.7%; in the experiment with SNB-75 CNS it was 84.6%; in the experiment with SNB-19 CNS, 80.5%; with U251 CNS, 24.1%; with PC-3 prostate it was 19.5%; in the experiment with SK-MEL-5 melanoma it was 86.6%. Further, the growth in the experiment on UACC-62 melanoma was 98.9%; in the experiment with LOX IMVI melanoma, -85.8% (active); with SK-MEL-28 melanoma, 94.4%; in the experiment with SK-MEL-2 melanoma, 75.3%; with EKVX NSCLC, 81.5%; in the experiment on SN12C renal, -8.91% (active). For the same compound, the growth is 58.3% with UO-31 renal; 37.3% with TK-10 renal; 22.6% with ACHN renal; 79.3% in the experiment on CAKI-1 renal; 120% with A498 renal; 6.16% (active) with MOLT-4 leukemia. Moreover, the growth in the experiment on SR leukemia is -18.2% (active).
